Drawing on PubChem BioAssay AID1345083 (National Center for Advancing Translational Sciences (NCATS), 2018), this text covers Potency for 63 compounds.

Among all 94,000 compounds or so, about 6,200 (6.6%) were called active. Inconclusive results (about 31%) are left out. Calls come from the whole dose curve; as a rule, active = well fitted inhibition curve with a large enough effect; inconclusive = small, poorly fitted or top-dose-only effect; inactive = flat fitted curve, though single readings scatter. The list comes from a sample in which actives are over-represented; it also holds similar structures and randomly drawn compounds. Entries that show only a call come without a potency.
Potency is the fitted concentration of half-maximal effect.

This test in a line: Cytotoxic Profiling in HEK 293 Cell Line of Diverse Libraries Using Quantitative High-Throughput Screening. Note: nearly all actives have a fitted effect of over 60% in size. To be noted: HEK 293 viability, ATP luminescence (CellTiter-Glo), 48-72 h; series mostly up to 115 µM. The essentials: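 Read-out: CellTiter-Glo ATP luminescence. Cells: HEK 293, 250 cells/well. Exposure: 48 or 72 hr, 37 degree Celsius.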
For orientation: Cellular ATP, detected with luciferase, serves as a proxy for viable cell number.
In the case of `COc1ccc(CN2CCC3(CC2)Cc2ccccc2CNC3=O)cn1`, the Potency result was “inactive”.

Consider `CC(C)c1ccc(N2C(=O)N[C@@H]3CCN(C(=O)c4ccc(C(C)(C)C)cc4)[C@@H]3C2=O)cc1`, for which the Potency is 79.4 µM (active).

Turning to `N#Cc1cccc(CN2CCCN(S(=O)(=O)c3ccccc3)CCC(=O)NCC2)c1`, the Potency result is “inactive”.

Consider `COC(=O)CNC(=O)C1CCN(Cc2ccccc2-c2ccccc2F)CC1`, for which the Potency result is “inactive”.

Take `CCC(=O)N1CCC(CC(=O)N2CCOCC2)C1` (stereo not drawn): the Potency result was “inactive”.

For the compound `Cc1cnc(C(=O)NC2C[C@H]3CC[C@@H](C2)N3C(=O)c2cc(C)n(C)n2)cn1` (stereo partly drawn), the Potency result is “inactive”.

Turning to `CC(=O)N[C@@H]1[C@@H](NC(=O)Cc2cccs2)[C@H]2CCO[C@H]21`, the Potency result was “inactive”.

Consider `O=C(c1ccc(N2CC3CC(C2)[C@H]2CCCC(=O)N2C3)nc1)N1CCCCC1` (stereo partly drawn), for which the Potency entry was “inactive”.

`Cc1oc2c(c1C(=O)NC1CCN(C)CC1)CN(C)CC2`: the Potency entry is “inactive”.

For `COc1ccc(-c2cc(N3CCC(NC(=O)c4ccc(N(C)C)cc4)C3)n[nH]2)cc1` (stereo not drawn), the Potency was 70.8 µM (active).

For the compound `COc1cccc(CN2CCOC3CCN(C(=O)c4cccnc4)CC3C2=O)c1` (stereo not drawn), the Potency result is “inactive”.

Consider `Cc1noc2c(NC3CCCCC3)cc(-c3ccsc3)nc12`, for which the Potency was 89.1 µM (active).

Take `O=C(c1ccc(F)cc1)N1CCC2(CC1)CC(OCC1CC1)CCO2` (stereo not drawn): the Potency result is “inactive”.

For the compound `Cc1cccc(-c2noc([C@@H]3Cc4nc[nH]c4CN3C(=O)CCC(=O)O)n2)c1`, the Potency entry is “inactive”.

For `Cc1cc(C[C@@H]2COC[C@@H]2NC(=O)CCCc2nc(-c3ccco3)no2)on1`, the Potency result is “inactive”.

Consider `CCCc1nn(-c2cccc(F)c2)c(OC(C)=O)c1-c1ccc(NC(C)=O)cc1`, for which the Potency entry is “inactive”.

In the case of `CC(C)N1Cc2cc(C(=O)Nc3cccc4c3CCCC4)sc2C1`, the Potency is 28.2 µM (active).

On to `CN(CCc1noc(C2CN(S(=O)(=O)c3ccccc3)C2)n1)C(=O)c1ccncc1`, for which the Potency result was “inactive”.

With `CC1=C[C@@H](CN2CCCC2)[C@H](C(C)C)C[C@H]1Cc1nnc(-c2ccc([N+](=O)[O-])cc2)o1`, the Potency is 35.5 µM (active).

Take `CC(=O)N1Cc2ccccc2CC2(CCCCN2C)C1` (stereo not drawn): the Potency result was “inactive”.

Regarding `CCNC(=O)N1C[C@@H]2OCC(=O)N(Cc3ccc(F)cc3)[C@@H]2C1`, the Potency entry is “inactive”.

In the case of `Cc1ncsc1C(=O)N1CCC2(CC1)OC(=O)N(Cc1ncccn1)C2(C)c1ccccc1` (stereo not drawn), the Potency entry is “inactive”.

`O=C(C1CC1)N1CCC2(CC1)C(=O)NCN2Cc1ccc(Cl)cc1`: the Potency entry is “inactive”.

Take `Cc1nsc(NC(=O)N2CCC(CO)CC2)n1`: the Potency entry is “inactive”.

In the case of `COc1ccc(CN2CCN(c3nc4ccccc4o3)CC2CCO)cc1C` (stereo not drawn), the Potency is 35.5 µM (active).

For `CC(=O)c1c(C)nn(CC(=O)N2CCC(c3cc(C(C)C)n[nH]3)CC2)c1C`, the Potency result is “inactive”.

As for `CC(=O)N1CCC(N[C@H]2C[C@@H](Cc3cc(CN(C)c4ccccc4)on3)C2(C)C)CC1`, the Potency was 70.8 µM (active).

On to `O=C(N[C@H]1[C@H](O)[C@H](O)C[C@@H]1c1ccncc1)c1ccccn1`, for which the Potency result was “inactive”.

`COCC1(CNS(=O)(=O)c2ccc(F)cc2)C[C@@H](O)[C@@H](O)C1` (stereo partly drawn): the Potency result is “inactive”.

In the case of `CN1C(=O)c2cccn2CC1C(=O)NC1CCN(Cc2ccccc2)CC1` (stereo not drawn), the Potency result is “inactive”.

Consider `CC1(C(=O)NCc2ccc3c(c2)OCO3)CCc2cnc(NCc3ccccc3)nc21` (stereo not drawn), for which the Potency was 70.8 µM (active).

With `O=[S+]([O-])(c1ccccc1)N1CCCC2(CC(c3ccccn3)=NO2)C1` (stereo not drawn), the Potency result is “inactive”.

Consider `COc1ccc(-n2nc(C3CCN(C(=O)c4ccc(C)cc4)CC3)[nH]c2=O)cc1`, for which the Potency result was “inactive”.

For `O=C(C1CCCN(c2ccnc3ccnn23)C1)N1CCCCC1` (stereo not drawn), the Potency result was “inactive”.

Take `O=C(CC1CCCC1)N1CCOc2ccc(CN3CCCCC3)cc2C1`: the Potency result is “inactive”.

Take `COc1ccc(-c2ccnc(N[C@H]3CO[C@H]4[C@@H]3OC[C@H]4OC(=O)Nc3cccc4ccccc34)n2)cc1`: the Potency is 39.8 µM (active).

Take `O=C(NCC(=O)N1CCC(c2ccccc2)CC1)c1ccc(-c2cccc(C(F)(F)F)c2)cc1`: the Potency entry was “inactive”.

As for `CN(C)C(=O)c1cc(-c2cccc(C(F)(F)F)c2)c2nncn2n1`, the Potency entry was “inactive”.

In the case of `CC(C)c1ccc(S(=O)(=O)N(C)CC2CCOC2)cc1` (stereo not drawn), the Potency entry was “inactive”.

Consider `CN1C[C@@H](NC(=O)c2ccccc2)C[C@H]1c1nc(-c2ccccc2)no1`, for which the Potency result was “inactive”.

`Cc1nn(-c2cccc(Br)c2)c(C)c1[C@@H]1C=C[C@@H](NS(=O)(=O)c2ccccc2)C1`: the Potency is 44.7 µM (active).

`Cc1nc(-c2cn(C3CCCN(C(=O)c4cc(F)ccc4F)C3)nn2)no1` (stereo not drawn): the Potency entry was “inactive”.

For `CC(C)(C)c1csc(NC(=O)c2ccc3c(c2)OCCN(C2CCC2)C3)n1`, the Potency is 50.1 µM (active).

For `C=CCN1CCC2(CCC1=O)CN(Cc1ncc[nH]1)CCN2C` (stereo not drawn), the Potency entry is “inactive”.

`O=C(CCc1cc(Cl)no1)NCCc1noc(C2CC2)n1`: the Potency result was “inactive”.

For the compound `CCCCCC(=O)Nc1nc2c(s1)C[C@@H]1[C@](C)(CO)[C@H](O)CC[C@@]1(C)[C@@H]2CC(=O)N1CCC(C(N)=O)CC1`, the Potency result was “inactive”.

Regarding `COCC(=O)Nc1nc2c(s1)C[C@@H]1[C@](C)(CO)[C@H](O)CC[C@@]1(C)[C@@H]2CC(=O)NCCN1CCOCC1`, the Potency result was “inactive”.

With `CNC(=O)C(C)(C)N1CCC[C@H]1C(=O)N(C)Cc1ccccc1`, the Potency result is “inactive”.

In the case of `Cc1ccc(C2Cn3cnc(C(=O)N4CCC(C(=O)NCc5cccc(Cl)c5)CC4)c3CO2)cc1` (stereo not drawn), the Potency entry is “inactive”.

As to `CCN(CC)C(=O)N1CCCC(c2nc(CCOCC3CCOCC3)no2)C1` (stereo not drawn), the Potency result was “inactive”.

Take `F[C@@H]1CN(C2CCC2)C[C@@H]1OCc1nc2ncccc2[nH]1`: the Potency result was “inactive”.

In the case of `Cc1nn(-c2ccccc2)c2c1C(C)N(C1CN(C(=O)Nc3ccccc3)C1)C2=O` (stereo not drawn), the Potency result was “inactive”.

In the case of `O=C(N1CCCC1c1nc(CCOCC2CC2)no1)C1(c2ccccc2)CC1` (stereo not drawn), the Potency result is “inactive”.

Take `O=C1CCCCC(CNC(=O)c2ccoc2)N1` (stereo not drawn): the Potency result was “inactive”.

In the case of `Cc1noc(C)c1C(=O)N[C@@H]1CN(c2ccncn2)C[C@H]1CN(C)C`, the Potency entry was “inactive”.

In the case of `Cc1ccc(CN2C(=O)[C@@H]3C[C@@H](O)CN3C3(CN(Cc4ccccn4)C3)C2=O)o1`, the Potency entry was “inactive”.

Turning to `Cn1ccnc1CN1CCCC(CCC(=O)Nc2ccccc2F)C1` (stereo not drawn), the Potency result is “inactive”.

On to `O=C(NCc1ccc(Cl)nc1)c1cn2c(n1)CN(C(=O)c1cccnc1)CC2`, for which the Potency result was “inactive”.

With `Cn1ncc2c(C(=O)NCC#N)cc(-c3cccc(C(F)(F)F)c3)nc21`, the Potency entry is “inactive”.

As to `c1ccc(-c2nc(C3CCOCC3)nn2CC2COCCO2)cc1` (stereo not drawn), the Potency entry was “inactive”.

For the compound `COc1ccc(CNC[C@H]2O[C@H](Cc3cc(-c4ccc(OC)cc4)on3)CC[C@@H]2O)cc1`, the Potency is 35.5 µM (active).

`NC(=O)[C@H](CCC(=O)O)NC(=O)[C@@]1(O)C[C@@H](O)[C@H](O)[C@@H](NS(=O)(=O)c2cccc(C(F)(F)F)c2)C1`: the Potency result is “inactive”.

Take `O=C(c1ccc(F)cc1)N1CCN(C(=O)c2nc3cccnc3n(C3CCCC3)c2=O)CC1`: the Potency entry is “inactive”.
